# This is a sample that favours compounds with a hit; in the whole collection about 3.5% have one here.
# MITF inh – inhibitors of human MITF; 0.91% of 650,000 active; AlphaScreen MITF homodimerization, bead proximity signal; inhibition, % at 2.6 µM; in the data active = inhibition above about 50%;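 note: 0% = vehicle wells with protein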
# FBW7 activator – activators of human E3 ligase FBW7; 0.13% of 650,000 active; normalized activity (activation), % at 26.1 µM; AID 1259310; AlphaScreen FBW7–phospho-cyclin E peptide binding, activator screen; in the data active = normalized activity above about 1.9%;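 note: purified mutant Fbw7 with reduced substrate affinity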
# GPR151 ag – activates the human receptor GPR151; PathHunter beta-arrestin GPR151 cells, luminescence; Q8TDV0; 1% of 650,000 active; activation, % at 11.2 µM; in the data active = activation above about 4.9%;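 note: 0% = median of compound wells and 100% = cells with positive control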
# Target sequence (Q8TDV0 whole entry, looked up): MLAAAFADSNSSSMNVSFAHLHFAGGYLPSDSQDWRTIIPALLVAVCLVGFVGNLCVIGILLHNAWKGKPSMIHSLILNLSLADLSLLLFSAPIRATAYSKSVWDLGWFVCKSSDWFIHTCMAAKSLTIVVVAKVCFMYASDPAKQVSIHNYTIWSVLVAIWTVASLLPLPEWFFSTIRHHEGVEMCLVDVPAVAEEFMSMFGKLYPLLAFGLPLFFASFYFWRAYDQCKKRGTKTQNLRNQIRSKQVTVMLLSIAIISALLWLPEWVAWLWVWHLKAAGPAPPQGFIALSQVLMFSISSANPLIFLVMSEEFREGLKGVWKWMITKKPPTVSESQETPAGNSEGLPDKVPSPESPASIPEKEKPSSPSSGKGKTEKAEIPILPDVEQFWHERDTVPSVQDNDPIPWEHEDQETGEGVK
# TEAD-YAP inh – TEAD-YAP interaction inhibition; AID 1259422; HEK-TIYL cells, TEAD-Gal4/YAP UAS-luciferase luminescence; 1.4% of 640,000 active; inhibition, % at 9.12 µM; in the data active = inhibition above about 32%;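 note: 0% = median of test compound wells and 100% = reference inhibitor wells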
# MITF inh conf – confirmation of human MITF inhibitors | shares compounds with MITF inh | AlphaScreen MITF homodimerization, biotin/His-MITF beads | inhibition, % at 2.6 µM | 16% of 4,700 active;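 active = inhibition above a cutoff derived from the DMSO control wells, cut at about 28% in these data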;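 note: 0% = MITF dimer wells with DMSO only; inhibitors lower the bead chemiluminescence by keeping MITF from dimerizing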
# AS interf DR – counter-screen: compounds optically interfering with AlphaScreen | shares compounds with MITF inh | AlphaScreen optical interference counterscreen, cell-free | 6% of 480 active | IC50, µM; call rule not given here
# AS interf ctr – counter-screen: compounds optically interfering with AlphaScreen. shares compounds with MITF inh. LysRS AlphaScreen counterscreen, signal interference, triplicate. inhibition, % at 2.6 µM. 7.6% of 4,700 active;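 active = inhibition above a cutoff derived from the DMSO control wells, cut at about 30% in these data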
# Starred values were filed as active, the others as inactive; . = no result given.
SMILES,MITF inh,FBW7 activator,GPR151 ag,TEAD-YAP inh,MITF inh conf,AS interf ctr,others
COc1cc(C)ccc1OCCCN1CC(C)OC(C)C1 (stereo unspecified),45.2,0.1,0.2,-11.1,.,.,
COc1ccc(OCC2c3cc(OC)c(OC)cc3CCN2C(=O)/C=C/c2cc(OC)c(OC)c(OC)c2)cc1 (stereo unspecified),-4.2,0.0,-1.1,28.9,.,.,
Cc1nc2nc[nH]n2c(=O)c1NS(=O)(=O)c1ccc(F)cc1,42.8,0.0,-0.3,1.6,.,.,
CCOc1ccc(CN2CCC(C(=O)N3CCN(CC)CC3)CC2)cc1,-6.9,0.2,-0.4,-1.6,.,.,
O=C(NCc1ccccn1)C1CCN(S(=O)(=O)N2CCC3(CC2)OCCO3)CC1,51.5*,-0.4,1.0,1.1,17.4,13.7,
CCOC(=O)c1sc2nc(C(F)(F)F)[nH]c(=O)c2c1C,1.2,0.0,0.6,9.4,.,.,
CCN1CCN(CC(=O)N/N=C/c2ccccc2)CC1,70.2*,0.6,-1.6,-0.9,1.1,15.5,
COCCNCCOc1c(C)cccc1C(C)(C)C,80.4*,0.0,0.6,4.3,7.6,6.1,
CCN(c1ccccc1C)S(=O)(=O)c1nnc(NC(=O)c2ccccc2Cl)s1,-3.6,-0.1,1.6,5.3,.,.,
CN1CCC(NCc2ccc(F)cc2)CC1,57.3*,0.1,3.4,-14.8,-2.5,-3.3,
Oc1ccccc1-c1cc(-c2ccc(F)cc2)no1,7.1,0.1,-3.6,-21.7,.,.,
CC(=O)c1c(C)[nH]c(C(=O)N2CCN(c3cc(Cl)ccc3C)CC2)c1C,7.8,0.1,-1.2,-1.7,.,.,
COCC(=O)N1CCCC(CNS(=O)(=O)c2ccc(OC)cc2)C1 (stereo unspecified),-1.5,0.1,-1.0,5.2,.,.,
CCN1CCN(CCOc2cccc(Br)c2)CC1,68.0*,0.3,0.0,7.7,14.6,19.7,
O=C(N/N=C/c1cccc([N+](=O)[O-])c1)c1cccc(F)c1,9.9,0.1,-0.4,-27.9,.,.,
c1ccc2c(CN3CCN(Cc4ccncc4)CC3)cccc2c1,54.6*,-0.3,-0.9,-0.7,1.7,2.5,
C[C@H]1NC(=O)[C@H]2CN(C(=O)NCc3ccccc3)CCN2C1=O,80.7*,0.6,4.8,15.5,64.7*,-4.8,AS interf DR=>6.48
COc1ccc(Oc2nc(C)cc(C)n2)cc1,3.7,0.7,-2.3,-10.1,.,.,
O=C1N[C@@H](CC2CCCCC2)C(=O)N2CCN(C(=O)NCc3ccccc3)C[C@H]12,77.4*,-0.1,0.7,3.3,68.4*,-8.9,AS interf DR=>6.48
O=C(CSc1ccc([N+](=O)[O-])cn1)N1CCOCC1,-2.8,-0.2,-1.0,-3.9,.,.,
CCOc1ccc(NC(=O)C(CC(=O)O)C2CCCO2)cc1 (stereo unspecified),-13.4,-0.1,-0.3,-5.4,.,.,
Cc1cc(C)n(C(=O)/C=C/c2ccco2)n1,77.6*,-0.1,-0.6,3.6,67.0*,-8.3,AS interf DR=>6.48
CCOC(=O)c1ccccc1NC(=O)c1cnn(-c2ccccc2)c1NC(=O)C(C)(C)C,3.1,0.2,0.0,8.8,.,.,
CC1(C)CC(=O)C=C(NCCN2CCN(C(=O)Nc3ccc(Cl)c(Cl)c3)CC2)C1,73.5*,0.0,1.8,0.3,8.7,10.1,
CCC(CO)NCc1ccc(Cl)cc1 (stereo unspecified),-6.9,0.1,0.4,8.0,.,.,
SMILES,MITF inh,FBW7 activator,GPR151 ag,TEAD-YAP inh,MITF inh conf,AS interf ctr,others
CCN1CCN(CCCOc2ccccc2OCc2ccccc2)CC1,69.4*,-0.1,-2.1,-8.7,14.8,5.6,
Cc1cc(C(=O)NNC(=S)NC(=O)/C=C/c2ccccc2Cl)n[nH]1,72.1*,-0.2,0.3,-46.0,34.4*,70.5*,
CCc1ccc(CN2CCN(S(=O)(=O)c3ccc(C)cc3)CC2)cc1,58.1*,0.7,1.4,-0.2,7.5,7.1,
Cc1cccc(Cl)c1OCCOCCNCCO,72.5*,0.0,-0.2,0.2,-3.6,-8.0,
CCOC(=O)C1(C)Oc2ccccc2NC1=O (stereo unspecified),11.4,0.3,-0.1,2.3,.,.,
CCOc1ccccc1CN(CCc1ccc2c(c1)OCO2)Cc1cccnc1,78.1*,0.4,0.4,-7.0,4.9,10.9,
O=C(NC1c2ccccc2Oc2ccccc21)c1ccncc1,4.4,0.1,-1.2,-6.1,.,.,
CCC(C)c1ccccc1OCCCCN1CCOCC1 (stereo unspecified),51.0*,0.0,0.3,-2.0,-8.4,-6.5,
Cc1ccc(NC(=S)N2CCN(c3ccccn3)CC2)c(C)c1,13.1,0.1,0.8,-3.3,.,.,
Cc1cccc(CN2CCN(S(=O)(=O)c3ccccc3[N+](=O)[O-])CC2)c1,59.1*,0.0,-0.2,5.1,45.5*,9.6,AS interf DR=>5.08
Cc1ccnc(Nc2ccc(NCCNC(=O)c3ccc(F)cc3Cl)nn2)c1,80.5*,-1.2,-0.4,3.5,43.2*,82.7*,
C/C=C/c1ccc(OCCCCN2CCN(CC)CC2)c(OC)c1,74.2*,-0.1,-1.7,6.6,7.5,12.6,
COc1cccc(CSCC(=O)O)c1OC,2.9,0.0,0.5,-9.3,.,.,
CCCCCCCC(=O)NNC(=O)c1cc([N+](=O)[O-])cc([N+](=O)[O-])c1,8.4,-0.1,-0.3,11.5,.,.,
Cc1scc(C(=O)Nc2ccccc2)c1C,1.7,0.1,-3.2,-30.8,.,.,
CCOC(=O)c1cc(CC)sc1NC(=O)c1cc([N+](=O)[O-])ccc1Cl,59.6*,-0.1,3.3,5.9,4.7,6.8,
O=CNC(c1ccc(Cl)cc1)c1ccc(Cl)cc1,8.3,0.3,0.0,11.6,.,.,
Cc1cc(OCC(=O)N2CCOCC2)cc(C)c1Br,18.2,0.3,-0.3,-4.0,.,.,
CN1CCN(C(=O)c2ccc(-c3nc(Nc4ccc(Oc5ccccc5)cc4)c4ncn(-c5ccccc5)c4n3)cc2)CC1,6.6,-0.1,2.4,0.5,.,.,
O=C(CN1CCN(C(=O)c2cnccn2)CC1)c1cccs1,52.8*,0.0,-0.5,-2.0,3.7,15.7,
CCOc1ccccc1OCCOCCNC(C)CC (stereo unspecified),76.6*,0.3,-2.9,6.1,2.5,-6.8,
CCS(=O)(=O)N1CCN(C(C)CCc2ccccc2)CC1 (stereo unspecified),51.1*,-0.2,0.7,18.4,6.0,12.4,
Fc1ccc(CSc2ncnc3c2c(-c2ccccc2)cn3-c2ccc(F)cc2)cc1,11.7,0.1,1.4,2.9,.,.,
O=C(Nc1ccccc1)c1ccc2nc(-c3cccs3)sc2c1,2.1,0.0,-3.5,-59.2,.,.,
CCCCN1C(=O)c2cccc3c(N)ccc(c23)C1=O,-21.9,1.0,2.0,-19.7,.,.,
Oc1c(CN2CCOCC2)ccc2ccccc12,12.6,-0.1,-0.3,5.2,.,.,
COc1ccc(CN2CCN(C/C=C/c3ccccc3)CC2)cc1O,61.5*,0.2,-1.0,1.0,1.1,8.1,
CCOC(=O)c1c(NC(=O)CN2CCN(CC)CC2)sc(C)c1C,86.3*,-0.5,-1.0,4.9,6.2,2.5,
